In PubChem BioAssay AID1159580 (chemical genetic matrix, 2015):
Where “and” joins values, the source holds several entries; their conditions need not be identical. Equal values may be shown once. Out of some 5,500 compounds screened, about 2,000 (36%) were called active. Another 18% or so got no clear call; they are omitted. Rule as the data show it: active = normalized growth mostly below about 0.91 (no sharp cut-off); inconclusive = no clear call, values can overlap the other calls; inactive = mostly above about 0.92. This is one part of the list.

Experiment: chemical genetic growth profiling, strain panel (AID 1159580);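 also: tested at 20 µM; growth read once vehicle control cultures reached saturation at 30 °C; 1 = growth at the plate median or of vehicle wells; lower values mean less growth of the strain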
Conditions: growth OD

Measured: normalized growth

Cn1c(=O)c2[nH]c(C3CCCC3)nc2n(C)c1=O
inactive: S. cerevisiae deletion strains, locus YJR075W, strain HOC1, active compounds read low 1.01 and 1.04 | S. cerevisiae deletion strains, locus YKL009W, strain mrt4, active compounds read low 1 | S. cerevisiae deletion strains, locus YKL068W, active compounds read low 1.02 | S. cerevisiae deletion strains, locus YKL085W, strain MDH1 (second series), active compounds read low 1.05 | S. cerevisiae deletion strains, locus YKL085W, strain MDH1, active compounds read low 1.05 | S. cerevisiae deletion strains, locus YKL160W, strain elf1, active compounds read low 0.983 | S. cerevisiae deletion strains, locus YKL190W, strain CNB1, active compounds read low 1.02 | S. cerevisiae deletion strains, locus YKR001C, strain vps1, active compounds read low 1 | S. cerevisiae deletion strains, locus YKR026C, strain gcn3, active compounds read low 1 | S. cerevisiae deletion strains, locus YKR091W, strain srl3, active compounds read low 0.991 | S. cerevisiae deletion strains, locus YLL001W, strain dnm1, active compounds read low 0.97 | S. cerevisiae deletion strains, locus YLL026W, active compounds read low 0.989 | S. cerevisiae deletion strains, locus YLL041C, strain sdh2, active compounds read low 0.988 | S. cerevisiae deletion strains, locus YLR027C, strain aat2, active compounds read low 0.995 | S. cerevisiae deletion strains, locus YLR039C, strain RIC1, active compounds read low 0.966 | S. cerevisiae deletion strains, locus YLR058C, strain SHM2, active compounds read low 1.01 | S. cerevisiae deletion strains, locus YLR102C, strain apc9, active compounds read low 0.999 | S. cerevisiae deletion strains, locus YLR113W, strain HOG1, active compounds read low 1 | S. cerevisiae deletion strains, locus YLR221C, strain rsa3, active compounds read low 0.988 | S. cerevisiae deletion strains, locus YLR258W, strain gsy2, active compounds read low 0.972 | S. cerevisiae deletion strains, locus YLR262C, strain YPT6 (second series), active compounds read low 0.997 | S. cerevisiae deletion strains, locus YLR262C, strain YPT6, active compounds read low 1.04 | S. cerevisiae deletion strains, locus YLR268W, strain sec22, active compounds read low 0.988 | S. cerevisiae deletion strains, locus YLR320W, strain mms22, active compounds read low 0.989 | S. cerevisiae deletion strains, locus YLR330W, strain CHS5, active compounds read low 1.01 | S. cerevisiae deletion strains, locus YLR342W, strain FKS1 (second series), active compounds read low 1 | S. cerevisiae deletion strains, locus YLR342W, strain FKS1, active compounds read low 0.986 | S. cerevisiae deletion strains, locus YLR357W, strain rsc2, active compounds read low 0.954 | S. cerevisiae deletion strains, locus YLR370C, strain arc18, active compounds read low 0.997 | S. cerevisiae deletion strains, locus YLR371W, strain rom2, active compounds read low 0.997 | S. cerevisiae deletion strains, locus YLR384C, strain iki3, active compounds read low 0.986 | S. cerevisiae deletion strains, locus YLR418C, strain cdc73, active compounds read low 0.989 | S. cerevisiae deletion strains, locus YML016C, strain PPZ1, active compounds read low 1.02 | S. cerevisiae deletion strains, locus YML032C, strain rad52, active compounds read low 0.99 | S. cerevisiae deletion strains, locus YML120C, strain ndi1, active compounds read low 0.992 | S. cerevisiae deletion strains, locus YML124C, strain tub3, active compounds read low 0.998 | S. cerevisiae deletion strains, locus YMR058W, strain fet3, active compounds read low 1 | S. cerevisiae deletion strains, locus YMR078C, strain ctf18, active compounds read low 0.996 | S. cerevisiae deletion strains, locus YMR125W, strain sto1, active compounds read low 0.979 | S. cerevisiae deletion strains, locus YMR129W, active compounds read low 0.999 | S. cerevisiae deletion strains, locus YMR205C, strain PFK2, active compounds read low 0.988 | S. cerevisiae deletion strains, locus YMR223W, strain ubp8, active compounds read low 0.989 | S. cerevisiae deletion strains, locus YMR231W, strain pep5, active compounds read low 0.988 | S. cerevisiae deletion strains, locus YMR263W, strain SAP30, active compounds read low 1.02 and 0.995 | S. cerevisiae deletion strains, locus YMR307W, strain GAS1, active compounds read low 1.05 and 1.01 | S. cerevisiae deletion strains, locus YNL067W, strain RPL9B, active compounds read low 1.02 | S. cerevisiae deletion strains, locus YNL071W, strain lat1, active compounds read low 0.997 | S. cerevisiae deletion strains, locus YNL128W, strain TEP1, active compounds read low 1.01 and 0.993 | S. cerevisiae deletion strains, locus YNL153C, strain GIM3, active compounds read low 1.01 and 0.975 | S. cerevisiae deletion strains, locus YNL175C, strain NOP13, active compounds read low 0.977 | S. cerevisiae deletion strains, locus YNL183C, strain NPR1, active compounds read low 0.942 | S. cerevisiae deletion strains, locus YNL197C, strain WHI3, active compounds read low 0.935 | S. cerevisiae deletion strains, locus YNL209W, strain ssb2, active compounds read low 0.996 | S. cerevisiae deletion strains, locus YNL224C, strain SQS1, active compounds read low 0.989 | S. cerevisiae deletion strains, locus YNL233W, strain BNI4, active compounds read low 1.01 | S. cerevisiae deletion strains, locus YNL248C, strain rpa49, active compounds read low 0.968 | S. cerevisiae deletion strains, locus YNL250W, strain rad50, active compounds read low 1 | S. cerevisiae deletion strains, locus YNL271C, strain bni1, active compounds read low 0.989 | S. cerevisiae deletion strains, locus YNL298W, strain CLA4, active compounds read low 0.998 | S. cerevisiae deletion strains, locus YNL307C, strain MCK1, active compounds read low 0.996 | S. cerevisiae deletion strains, locus YNL322C, strain KRE1 (second series), active compounds read low 0.985 | S. cerevisiae deletion strains, locus YNL322C, strain KRE1, active compounds read low 1.01 | S. cerevisiae deletion strains, locus YNR049C, strain mso1, active compounds read low 0.994 | S. cerevisiae deletion strains, locus YNR052C, strain pop2, active compounds read low 1 | S. cerevisiae deletion strains, locus YOL006C, strain TOP1, active compounds read low 1.05 | S. cerevisiae deletion strains, locus YOL012C, strain htz1 0.701 | S. cerevisiae deletion strains, locus YOL147C, strain pex11, active compounds read low 0.986 | S. cerevisiae deletion strains, locus YOR001W, strain rrp6, active compounds read low 0.989 | S. cerevisiae deletion strains, locus YOR061W, strain CKA2, active compounds read low 1.01 | S. cerevisiae deletion strains, locus YOR069W, strain VPS5, active compounds read low 1.01 | S. cerevisiae deletion strains, locus YOR070C, strain gyp1, active compounds read low 0.998 | S. cerevisiae deletion strains, locus YOR080W, strain dia2, active compounds read low 0.985 | S. cerevisiae deletion strains, locus YOR083W, strain WHI5 (second series), active compounds read low 0.977 | S. cerevisiae deletion strains, locus YOR083W, strain WHI5, active compounds read low 0.99 | S. cerevisiae deletion strains, locus YOR106W, strain vam3, active compounds read low 0.991 | S. cerevisiae deletion strains, locus YOR136W, strain idh2, active compounds read low 0.988 | S. cerevisiae deletion strains, locus YOR144C, strain elg1, active compounds read low 0.998 | S. cerevisiae deletion strains, locus YOR184W, strain ser1, active compounds read low 0.981 | S. cerevisiae deletion strains, locus YOR231W, strain MKK1, active compounds read low 0.981 | S. cerevisiae deletion strains, locus YOR265W, strain rbl2, active compounds read low 1 | S. cerevisiae deletion strains, locus YOR270C, strain vph1, active compounds read low 1.02 | S. cerevisiae deletion strains, locus YOR290C, strain snf2, active compounds read low 0.925 | S. cerevisiae deletion strains, locus YOR316C, strain cot1, active compounds read low 0.999 | S. cerevisiae deletion strains, locus YPL051W, strain arl3, active compounds read low 0.992 | S. cerevisiae deletion strains, locus YPL055C, strain LGE1, active compounds read low 1.02 | S. cerevisiae deletion strains, locus YPL078C, strain atp4, active compounds read low 0.997 | S. cerevisiae deletion strains, locus YPL106C, strain sse1, active compounds read low 0.985 | S. cerevisiae deletion strains, locus YPL240C, strain hsp82, active compounds read low 0.983 | S. cerevisiae deletion strains, locus YPL241C, strain CIN2, active compounds read low 1.04 and 1.01 | S. cerevisiae deletion strains, locus YPL256C, strain CLN2, active compounds read low 0.953 | S. cerevisiae deletion strains, locus YPR119W, strain clb2, active compounds read low 0.997 | S. cerevisiae deletion strains, locus YPR141C, strain kar3, active compounds read low 0.997 | S. cerevisiae deletion strains, locus YPR163C, strain tif3, active compounds read low 0.998 | S. cerevisiae deletion strains, locus YPR167C, strain met16, active compounds read low 0.997 | S. cerevisiae deletion strains, strain wtn01, active compounds read low 1.01 | S. cerevisiae strains, strain wild type, active compounds read low 1.01
